The source of these data is the supplement of paper PMC10849652.

About 7,900 targets were measured; listed, in parts, are those with a hit and a random draw of the rest. About 0.6% of all pairs of compound and target were hits.

UniProt Q9Y613, sequence (Q9Y613 whole entry, looked up): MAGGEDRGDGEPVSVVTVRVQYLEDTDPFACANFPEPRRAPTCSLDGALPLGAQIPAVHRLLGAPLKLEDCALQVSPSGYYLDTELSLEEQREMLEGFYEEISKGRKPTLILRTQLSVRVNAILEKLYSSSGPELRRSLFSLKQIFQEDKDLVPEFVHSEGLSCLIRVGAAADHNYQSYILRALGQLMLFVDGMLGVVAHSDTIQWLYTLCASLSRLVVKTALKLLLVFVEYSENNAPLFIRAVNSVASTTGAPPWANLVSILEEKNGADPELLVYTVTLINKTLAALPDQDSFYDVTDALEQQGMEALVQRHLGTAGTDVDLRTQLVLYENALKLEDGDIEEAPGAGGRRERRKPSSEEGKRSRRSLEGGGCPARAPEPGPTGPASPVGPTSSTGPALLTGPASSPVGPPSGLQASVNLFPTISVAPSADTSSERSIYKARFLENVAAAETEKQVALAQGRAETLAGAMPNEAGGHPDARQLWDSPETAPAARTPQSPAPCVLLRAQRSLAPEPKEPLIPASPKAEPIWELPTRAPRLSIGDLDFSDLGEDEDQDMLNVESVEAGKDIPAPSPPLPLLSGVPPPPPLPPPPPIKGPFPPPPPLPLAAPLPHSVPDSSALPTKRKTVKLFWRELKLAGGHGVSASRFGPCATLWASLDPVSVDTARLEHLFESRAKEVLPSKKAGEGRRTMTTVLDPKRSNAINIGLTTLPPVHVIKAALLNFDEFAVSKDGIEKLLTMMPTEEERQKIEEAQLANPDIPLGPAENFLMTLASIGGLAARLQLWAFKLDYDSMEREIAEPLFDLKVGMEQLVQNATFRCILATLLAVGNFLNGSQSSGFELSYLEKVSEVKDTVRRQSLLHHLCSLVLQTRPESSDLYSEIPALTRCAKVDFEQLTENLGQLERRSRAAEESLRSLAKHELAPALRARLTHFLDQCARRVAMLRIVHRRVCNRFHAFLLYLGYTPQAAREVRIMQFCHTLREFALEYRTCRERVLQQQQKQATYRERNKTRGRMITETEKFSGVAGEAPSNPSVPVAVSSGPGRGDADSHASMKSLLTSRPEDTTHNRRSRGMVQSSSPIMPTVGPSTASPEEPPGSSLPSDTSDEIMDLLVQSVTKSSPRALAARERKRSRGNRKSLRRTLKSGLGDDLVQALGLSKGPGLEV
UniProt O60725, sequence (O60725 whole entry, looked up): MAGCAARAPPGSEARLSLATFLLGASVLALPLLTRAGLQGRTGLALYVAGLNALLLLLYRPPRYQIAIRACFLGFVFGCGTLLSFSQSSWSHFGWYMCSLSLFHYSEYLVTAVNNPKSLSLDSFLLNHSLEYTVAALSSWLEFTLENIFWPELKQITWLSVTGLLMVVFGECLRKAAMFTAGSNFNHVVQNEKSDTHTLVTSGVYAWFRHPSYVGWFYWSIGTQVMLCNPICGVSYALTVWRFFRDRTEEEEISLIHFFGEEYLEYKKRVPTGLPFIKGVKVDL
UniProt Q53T59, sequence (Q53T59 whole entry, looked up): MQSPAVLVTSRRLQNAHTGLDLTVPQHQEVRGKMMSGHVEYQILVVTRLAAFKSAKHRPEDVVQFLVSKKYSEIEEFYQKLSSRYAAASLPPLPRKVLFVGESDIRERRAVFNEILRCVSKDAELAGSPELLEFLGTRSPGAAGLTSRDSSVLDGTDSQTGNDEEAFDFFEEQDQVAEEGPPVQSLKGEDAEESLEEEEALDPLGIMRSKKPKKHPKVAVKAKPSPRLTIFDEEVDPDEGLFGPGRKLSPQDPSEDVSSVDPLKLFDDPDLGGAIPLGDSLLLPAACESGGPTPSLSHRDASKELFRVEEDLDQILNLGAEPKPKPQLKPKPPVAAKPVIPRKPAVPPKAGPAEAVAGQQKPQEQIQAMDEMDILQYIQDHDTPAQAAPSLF
UniProt O15228, sequence (O15228 whole entry, looked up): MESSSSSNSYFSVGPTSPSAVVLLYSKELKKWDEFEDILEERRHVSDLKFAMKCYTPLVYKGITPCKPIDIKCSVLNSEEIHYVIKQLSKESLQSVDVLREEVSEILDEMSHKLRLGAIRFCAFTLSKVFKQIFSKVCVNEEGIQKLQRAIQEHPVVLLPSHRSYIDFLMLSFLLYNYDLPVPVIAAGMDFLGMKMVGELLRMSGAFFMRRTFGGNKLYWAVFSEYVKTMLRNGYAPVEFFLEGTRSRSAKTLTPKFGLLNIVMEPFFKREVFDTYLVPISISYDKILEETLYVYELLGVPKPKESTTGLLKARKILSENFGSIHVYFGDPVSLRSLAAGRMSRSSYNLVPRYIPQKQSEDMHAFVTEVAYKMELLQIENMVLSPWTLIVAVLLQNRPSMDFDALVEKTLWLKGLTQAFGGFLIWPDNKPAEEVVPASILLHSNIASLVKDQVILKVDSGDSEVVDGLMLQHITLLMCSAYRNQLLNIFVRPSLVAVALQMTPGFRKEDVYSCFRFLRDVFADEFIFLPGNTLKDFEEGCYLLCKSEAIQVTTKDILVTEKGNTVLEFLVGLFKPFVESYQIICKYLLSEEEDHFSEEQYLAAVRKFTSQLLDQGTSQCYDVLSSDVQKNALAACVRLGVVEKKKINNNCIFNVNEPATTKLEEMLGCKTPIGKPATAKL
UniProt P30711, sequence (P30711 whole entry, looked up): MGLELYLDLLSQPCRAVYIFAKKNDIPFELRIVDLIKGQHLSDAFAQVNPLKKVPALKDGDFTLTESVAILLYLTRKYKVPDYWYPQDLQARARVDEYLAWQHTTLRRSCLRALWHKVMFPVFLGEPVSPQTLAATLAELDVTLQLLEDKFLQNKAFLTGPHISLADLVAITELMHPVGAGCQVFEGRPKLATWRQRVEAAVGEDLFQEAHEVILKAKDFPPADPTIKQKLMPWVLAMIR
UniProt P52655, sequence (P52655 whole entry, looked up): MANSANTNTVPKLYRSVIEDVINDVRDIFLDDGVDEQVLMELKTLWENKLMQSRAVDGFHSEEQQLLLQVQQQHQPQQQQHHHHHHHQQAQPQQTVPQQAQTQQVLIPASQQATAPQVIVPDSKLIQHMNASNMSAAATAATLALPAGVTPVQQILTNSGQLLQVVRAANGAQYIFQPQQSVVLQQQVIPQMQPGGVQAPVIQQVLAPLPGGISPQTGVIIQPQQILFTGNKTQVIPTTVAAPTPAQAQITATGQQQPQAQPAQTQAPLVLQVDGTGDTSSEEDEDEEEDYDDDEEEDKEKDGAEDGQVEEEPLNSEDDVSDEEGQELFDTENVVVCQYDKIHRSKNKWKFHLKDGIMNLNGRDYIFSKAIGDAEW
UniProt Q8WUI4, sequence (Q8WUI4 whole entry, looked up): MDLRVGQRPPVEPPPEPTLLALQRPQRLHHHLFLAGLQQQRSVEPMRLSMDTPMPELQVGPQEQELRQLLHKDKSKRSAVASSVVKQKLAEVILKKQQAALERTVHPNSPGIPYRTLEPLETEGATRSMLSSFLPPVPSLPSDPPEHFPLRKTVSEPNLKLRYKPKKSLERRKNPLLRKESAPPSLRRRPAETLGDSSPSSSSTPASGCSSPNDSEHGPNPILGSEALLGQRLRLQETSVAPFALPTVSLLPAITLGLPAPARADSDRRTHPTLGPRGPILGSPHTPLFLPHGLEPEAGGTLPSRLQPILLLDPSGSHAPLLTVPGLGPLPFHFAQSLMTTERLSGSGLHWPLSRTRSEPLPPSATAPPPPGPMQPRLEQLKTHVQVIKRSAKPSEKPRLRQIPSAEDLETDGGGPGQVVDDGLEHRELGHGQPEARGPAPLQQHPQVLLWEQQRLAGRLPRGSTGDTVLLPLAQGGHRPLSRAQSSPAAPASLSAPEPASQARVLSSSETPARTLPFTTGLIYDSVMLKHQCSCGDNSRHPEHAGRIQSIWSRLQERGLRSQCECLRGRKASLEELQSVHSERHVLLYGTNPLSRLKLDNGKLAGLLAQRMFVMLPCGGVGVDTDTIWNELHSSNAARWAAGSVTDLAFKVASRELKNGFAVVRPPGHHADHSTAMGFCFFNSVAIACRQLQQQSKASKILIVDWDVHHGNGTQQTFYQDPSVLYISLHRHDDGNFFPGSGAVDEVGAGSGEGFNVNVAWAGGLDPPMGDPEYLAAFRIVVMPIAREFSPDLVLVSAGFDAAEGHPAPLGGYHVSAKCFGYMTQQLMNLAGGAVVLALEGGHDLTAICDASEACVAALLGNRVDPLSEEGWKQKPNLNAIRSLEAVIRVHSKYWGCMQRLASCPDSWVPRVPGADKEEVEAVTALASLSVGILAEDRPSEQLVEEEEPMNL
UniProt Q969S8, sequence (Q969S8 whole entry, looked up): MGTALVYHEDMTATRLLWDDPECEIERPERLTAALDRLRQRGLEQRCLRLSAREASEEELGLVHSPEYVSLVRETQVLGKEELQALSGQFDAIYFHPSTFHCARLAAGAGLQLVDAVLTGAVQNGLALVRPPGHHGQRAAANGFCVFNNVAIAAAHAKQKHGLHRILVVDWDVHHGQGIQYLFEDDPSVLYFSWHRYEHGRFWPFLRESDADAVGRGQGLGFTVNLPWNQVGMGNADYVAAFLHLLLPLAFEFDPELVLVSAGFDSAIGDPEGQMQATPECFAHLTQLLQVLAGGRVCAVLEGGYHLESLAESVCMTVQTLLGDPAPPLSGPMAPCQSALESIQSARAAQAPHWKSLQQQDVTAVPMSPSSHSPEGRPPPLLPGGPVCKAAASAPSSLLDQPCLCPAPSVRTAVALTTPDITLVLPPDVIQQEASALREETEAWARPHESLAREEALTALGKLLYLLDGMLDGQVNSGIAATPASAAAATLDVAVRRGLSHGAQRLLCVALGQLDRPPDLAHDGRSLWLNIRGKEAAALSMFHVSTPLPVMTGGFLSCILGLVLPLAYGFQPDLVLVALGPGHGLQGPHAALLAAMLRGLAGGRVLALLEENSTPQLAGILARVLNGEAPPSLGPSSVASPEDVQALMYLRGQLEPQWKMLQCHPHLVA
UniProt Q9Y324, sequence (Q9Y324 whole entry, looked up): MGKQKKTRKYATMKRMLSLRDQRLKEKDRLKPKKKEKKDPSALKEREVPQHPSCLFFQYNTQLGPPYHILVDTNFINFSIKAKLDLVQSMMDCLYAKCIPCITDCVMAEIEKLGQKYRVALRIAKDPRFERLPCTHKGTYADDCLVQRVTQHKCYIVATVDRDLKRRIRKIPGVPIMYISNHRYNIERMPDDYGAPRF

Compound in one assay: CNc1nc(-c2ccc3c(N)n[nH]c3c2)cc(N2C[C@@H](C(=O)NC3CCCCC3)CC[C@H]2C)n1
The experiment in a line: log2 fold change, soluble protein after heating vs DMSO (PISA); higher = thermal stabilisation; K562 cells, 10 uM, 30 min; active = over 0.2 and 3.5 SD of the protein, either way, in both replicates (recomputed). The essentials:
(§1)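 Thermal stability values are relative to control samples and come from duplicates. They are expressed as log2 fold changes. For measurement, K562 cells (2×10^6 cells/mL) received 10 μM compound for 30 min, and aliquots were heated for 3 min over 48°C-58°C, pooled, and extracted at 4°C in PBS with 0.5% NP-40. Soluble protein, the supernatant after 21,000xg for 90 min, was quantified by TMTpro 16plex LC-MS/MS with equalised channel sums.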
For GNPAT (UniProt O15228), the log2 fold change is -0.041 (inactive).
Same read-out and setting: the figure for GOPC (UniProt Q9HD26) is 0.164 (inactive).
Still for that read-out and setting: the figure for FCF1 (UniProt Q9Y324) is 0.2 (inactive); for HNRNPUL1 (UniProt M0R247) it is -0.431 (inactive); for FHOD1 (UniProt Q9Y613) it is 0.101 (inactive).
As for GNL3 (UniProt Q9BVP2), the log2 fold change is 0.044 (inactive).
As to IGF2 isoform 3 (UniProt P01344), the log2 fold change is -0.105 (inactive).
Consider GPD1 (UniProt P21695), for which the log2 fold change is 0.05 (inactive).
Take HDAC7 isoform 5 (UniProt Q8WUI4): the log2 fold change was 0 (inactive).
On to FIZ1 (UniProt Q96SL8), for which the log2 fold change was -0.095 (inactive).
Same read-out and setting: under GABARAPL2 (UniProt P60520) stands -0.013 (inactive).
Same read-out and setting: under FAT2 (UniProt Q9NYQ8) stands 0.021 (inactive); under FBXO9 (UniProt Q9UK97), -0.014 (inactive).
For FYB1 isoform 3 (UniProt O15117), the log2 fold change was -0.076 (inactive).
ICMT (UniProt O60725): the log2 fold change is 0.235 (inactive).
Still for that read-out and setting: under FAT1 (UniProt Q14517) stands -0.094 (inactive).
As to GTF2A1 (UniProt P52655), the log2 fold change is -0.003 (inactive).
Same read-out and setting: under HS1BP3 (UniProt Q53T59) stands 0.371 (active); under GSTT1 (UniProt P30711), 0 (inactive); under GBE1 (UniProt Q04446), 0.076 (inactive).
As to HDAC10 (UniProt Q969S8), the log2 fold change is -0.02 (inactive).
As to HNRNPK isoform 3 (UniProt P61978), the log2 fold change is -0.035 (inactive).
Regarding GEMIN2 (UniProt O14893), the log2 fold change is 0.013 (inactive).
The same measure, in the same setting: under GOLGA8R (UniProt I6L899) stands 0.246 (inactive); under GSE1 (UniProt Q14687), -0.014 (inactive).

Compound in a further assay: COC(=O)N[C@@H](C)CNc1nccc(-c2cn(C(C)C)nc2-c2cc(Cl)cc(NS(C)(=O)=O)c2F)n1 [encorafenib]
Described as above. The essentials:
as §1
HBZ, A0A494C057: the log2 fold change is -0.094 (inactive).
On the same count and under the same terms, the figure for FMR1 (UniProt Q06787) is 0.04 (inactive); for GNPAT (UniProt O15228) it is 0.001 (inactive).
On the same count and under the same terms, under FCF1 (UniProt Q9Y324) stands 0.121 (inactive).
For the target HNRNPUL1 (UniProt M0R247), the log2 fold change was -0.086 (inactive).
Turning to GPS2 (UniProt Q13227), the log2 fold change was 0.041 (inactive).
Consider FHOD1 (UniProt Q9Y613), for which the log2 fold change is 0.187 (inactive).
GNL3 (UniProt Q9BVP2): the log2 fold change is -0.065 (inactive).
Still for that read-out and setting: the figure for HSPA8 (UniProt E9PN89) is 0.023 (inactive); for HDAC7 isoform 5 (UniProt Q8WUI4) it is -0.016 (inactive); for FIZ1 (UniProt Q96SL8) it is 0.069 (inactive).
For GABARAPL2 (UniProt P60520), the log2 fold change was -0.02 (inactive).
Consider FAT2 (UniProt Q9NYQ8), for which the log2 fold change is 0.094 (inactive).
The same measure, in the same setting: the figure for FBXO9 (UniProt Q9UK97) is 0.152 (inactive); for GPNMB (UniProt Q14956) it is -0.25 (inactive).
Same read-out and setting: under FYB1 isoform 3 (UniProt O15117) stands 0.074 (inactive); under ICMT (UniProt O60725), -0.144 (inactive); under GTF2A1 (UniProt P52655), -0.056 (inactive).
On the same count and under the same terms, the figure for HS1BP3 (UniProt Q53T59) is 0.037 (inactive).
With GSTT1 (UniProt P30711), the log2 fold change was 0.023 (inactive).
The same measure, in the same setting: under GBE1 (UniProt Q04446) stands 0.062 (inactive); under HDAC10 (UniProt Q969S8), 0.024 (inactive).
Still for that read-out and setting: under HNRNPK isoform 3 (UniProt P61978) stands -0.041 (inactive); under GEMIN2 (UniProt O14893), 0.151 (inactive); under GOLGA8R (UniProt I6L899), -0.098 (inactive).

Compound in another assay: COC(=O)[C@H](CCSC)NC(=O)C1=C(C=C(C=C1)NC[C@H](CS)N)C2=CC=CC=C2
Described as above. Summed up:
as §1
As to GNPAT (UniProt O15228), the log2 fold change was -0.027 (inactive).
With GOPC (UniProt Q9HD26), the log2 fold change is -0.229 (inactive).
On the same count and under the same terms, the figure for FCF1 (UniProt Q9Y324) is -0.044 (inactive).
The same measure, in the same setting: the figure for GPS2 (UniProt Q13227) is -0.025 (inactive); for FHOD1 (UniProt Q9Y613) it is 0.049 (inactive).
Still for that read-out and setting: under GNL3 (UniProt Q9BVP2) stands 0.015 (inactive); under GREB1 (UniProt Q4ZG55), -0.112 (inactive).
With IGF2 isoform 3 (UniProt P01344), the log2 fold change was 0.006 (inactive).
On to HSPA8 (UniProt E9PN89), for which the log2 fold change was -0.036 (inactive).
Regarding GPD1 (UniProt P21695), the log2 fold change is 0.016 (inactive).
Same read-out and setting: the figure for HDAC7 isoform 5 (UniProt Q8WUI4) is 0.012 (inactive); for FIZ1 (UniProt Q96SL8) it is 0.108 (inactive); for GABARAPL2 (UniProt P60520) it is -0.009 (inactive).
With FAT2 (UniProt Q9NYQ8), the log2 fold change was 0.001 (inactive).
Still for that read-out and setting: the figure for FBXO9 (UniProt Q9UK97) is -0.037 (inactive); for FYB1 isoform 3 (UniProt O15117) it is -0.01 (inactive); for ICMT (UniProt O60725) it is 0.062 (inactive).
Same read-out and setting: under FAT1 (UniProt Q14517) stands -0.087 (inactive); under GTF2A1 (UniProt P52655), 0.032 (inactive).
Same read-out and setting: the figure for HS1BP3 (UniProt Q53T59) is -0.175 (inactive); for GSTT1 (UniProt P30711) it is -0.062 (inactive).
As for GBE1 (UniProt Q04446), the log2 fold change is -0.034 (inactive).
For HDAC10 (UniProt Q969S8), the log2 fold change was -0.137 (inactive).
For the target HNRNPK isoform 3 (UniProt P61978), the log2 fold change is -0.028 (inactive).
On the same count and under the same terms, under GEMIN2 (UniProt O14893) stands 0.072 (inactive); under GOLGA8R (UniProt I6L899), -0.086 (inactive).
In the case of GSE1 (UniProt Q14687), the log2 fold change is -0.498 (active).
On the same count and under the same terms, under GOLGA6B (UniProt A6NDN3) stands -0.475 (inactive).
